What all share (assay): DAPPL (digital affinity profiling via proximity ligation, sequencing); 10 mM Tris-HCl pH 7.5, 50 mM NaCl, 1 mM DTT, 4% glycerol, room temperature, 30 min; GST-TFs on glutathione beads, 16-mer random dsDNA library, 0.1% formaldehyde crosslink after washing; high values mean tight binding
For one assay, the target named is T1, FEV (Homo sapiens, UniProt Q99581 1-238).
T1 sequence: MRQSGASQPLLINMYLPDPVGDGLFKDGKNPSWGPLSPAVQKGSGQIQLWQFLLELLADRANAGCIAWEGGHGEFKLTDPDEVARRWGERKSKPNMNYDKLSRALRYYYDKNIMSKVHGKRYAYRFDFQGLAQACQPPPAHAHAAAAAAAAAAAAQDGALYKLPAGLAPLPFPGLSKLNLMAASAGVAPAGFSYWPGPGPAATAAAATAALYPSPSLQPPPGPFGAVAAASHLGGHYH
Particulars: protein: recombinant; tags: N-terminal GST; dsDNA, one strand shown. A digest of the protocol: (§1)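 Beads coated with glutathione captured GST-fused human transcription factors that had been expressed in yeast, and the factors were then given DNA barcodes and pooled with a tag-only sample. The pools were incubated with 200 nmole of a random double-stranded 16-mer DNA library in Tris/NaCl/DTT/glycerol buffer for 30 min at room temperature, washed, crosslinked with 0.1% formaldehyde and proximity-ligated with BsaI/T4 ligase at 37 °C for 1 h. PCR amplification and Illumina NextSeq500 sequencing came last. Binding signal is each hexamer's read frequency for a factor divided by its frequency for the tag-only sample.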

The target in a further assay is ETV5 (Homo sapiens, UniProt P41161 1-510). To be noted: protein: recombinant; tags: N-terminal GST; dsDNA, one strand shown. The method in brief: as §1
A further assay has as its target HSF1 (Homo sapiens, UniProt Q00613 1-529). To be noted: protein: recombinant; tags: N-terminal GST; chain copies: 3; dsDNA, one strand shown. A digest of the protocol:
as §1

The target in the next assay is T2, SPIC (Homo sapiens, UniProt Q8N5J4 1-248).
T2 sequence: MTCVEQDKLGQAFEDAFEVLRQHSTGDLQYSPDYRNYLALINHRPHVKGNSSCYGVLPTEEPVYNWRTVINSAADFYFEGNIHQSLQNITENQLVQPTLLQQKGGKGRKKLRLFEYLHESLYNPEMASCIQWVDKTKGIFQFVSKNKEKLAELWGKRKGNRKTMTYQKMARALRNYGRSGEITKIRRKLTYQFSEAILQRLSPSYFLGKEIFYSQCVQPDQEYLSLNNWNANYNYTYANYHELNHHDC
Particulars: protein: recombinant; tags: N-terminal GST; dsDNA, one strand shown. The method in brief: as §1

The target in the next assay is ELF4 (Homo sapiens, UniProt Q99607 1-663). To be noted: protein: recombinant; tags: N-terminal GST; dsDNA, one strand shown. The method in brief:
as §1

Another assay concerns the target T3, ELK4 (Homo sapiens, UniProt P28324-2 1-405).
T3 sequence: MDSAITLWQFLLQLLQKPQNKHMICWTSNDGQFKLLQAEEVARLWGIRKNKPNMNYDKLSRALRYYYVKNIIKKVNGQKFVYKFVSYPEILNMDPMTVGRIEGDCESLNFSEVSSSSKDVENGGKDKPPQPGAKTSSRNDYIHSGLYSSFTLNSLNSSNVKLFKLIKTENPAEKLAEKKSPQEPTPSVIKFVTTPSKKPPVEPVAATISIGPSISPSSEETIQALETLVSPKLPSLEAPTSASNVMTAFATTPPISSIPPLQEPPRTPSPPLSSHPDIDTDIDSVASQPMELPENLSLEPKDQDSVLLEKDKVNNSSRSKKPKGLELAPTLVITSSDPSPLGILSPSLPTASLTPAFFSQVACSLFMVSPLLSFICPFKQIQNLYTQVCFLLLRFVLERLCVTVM
Particulars: protein: recombinant; tags: N-terminal GST; dsDNA, one strand shown. The method in brief:
as §1

A further assay addresses T4, ETV2 (Homo sapiens, UniProt O00321 1-342).
T4 sequence: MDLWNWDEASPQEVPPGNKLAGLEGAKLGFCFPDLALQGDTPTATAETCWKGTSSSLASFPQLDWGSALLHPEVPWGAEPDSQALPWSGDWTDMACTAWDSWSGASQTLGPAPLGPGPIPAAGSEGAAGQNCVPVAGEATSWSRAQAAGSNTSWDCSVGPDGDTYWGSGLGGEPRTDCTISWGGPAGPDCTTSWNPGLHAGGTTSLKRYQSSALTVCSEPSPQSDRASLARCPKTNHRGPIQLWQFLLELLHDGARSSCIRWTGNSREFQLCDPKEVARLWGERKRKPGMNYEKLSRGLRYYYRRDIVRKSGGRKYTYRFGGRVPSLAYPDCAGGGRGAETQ
To be noted: protein: recombinant; tags: N-terminal GST; dsDNA, one strand shown. A digest of the protocol: as §1

The next assay addresses T5, ELF3 (Homo sapiens, UniProt P78545 1-371).
T5 sequence: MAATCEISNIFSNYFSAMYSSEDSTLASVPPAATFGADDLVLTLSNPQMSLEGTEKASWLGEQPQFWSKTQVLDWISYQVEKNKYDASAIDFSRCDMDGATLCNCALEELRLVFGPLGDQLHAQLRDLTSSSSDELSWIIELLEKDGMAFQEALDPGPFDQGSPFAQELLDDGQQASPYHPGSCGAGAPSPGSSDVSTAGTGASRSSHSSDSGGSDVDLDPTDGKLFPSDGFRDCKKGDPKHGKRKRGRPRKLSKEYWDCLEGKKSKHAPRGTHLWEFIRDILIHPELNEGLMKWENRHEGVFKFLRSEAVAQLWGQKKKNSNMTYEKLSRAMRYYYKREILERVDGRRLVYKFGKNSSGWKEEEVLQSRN
Particulars: protein: recombinant; tags: N-terminal GST; dsDNA, one strand shown. The method in brief: as §1

For the next assay, the target named is CRX (Homo sapiens, UniProt O43186 1-299). To be noted: protein: recombinant; tags: N-terminal GST; dsDNA, one strand shown. A digest of the protocol:
as §1

In another assay the target is ETV1 (Homo sapiens, UniProt P50549 1-477). To be noted: protein: recombinant; tags: N-terminal GST; dsDNA, one strand shown. The method in brief: as §1
For the next assay, the target named is T6, ERF (Homo sapiens, UniProt P50548 1-548).
T6 sequence: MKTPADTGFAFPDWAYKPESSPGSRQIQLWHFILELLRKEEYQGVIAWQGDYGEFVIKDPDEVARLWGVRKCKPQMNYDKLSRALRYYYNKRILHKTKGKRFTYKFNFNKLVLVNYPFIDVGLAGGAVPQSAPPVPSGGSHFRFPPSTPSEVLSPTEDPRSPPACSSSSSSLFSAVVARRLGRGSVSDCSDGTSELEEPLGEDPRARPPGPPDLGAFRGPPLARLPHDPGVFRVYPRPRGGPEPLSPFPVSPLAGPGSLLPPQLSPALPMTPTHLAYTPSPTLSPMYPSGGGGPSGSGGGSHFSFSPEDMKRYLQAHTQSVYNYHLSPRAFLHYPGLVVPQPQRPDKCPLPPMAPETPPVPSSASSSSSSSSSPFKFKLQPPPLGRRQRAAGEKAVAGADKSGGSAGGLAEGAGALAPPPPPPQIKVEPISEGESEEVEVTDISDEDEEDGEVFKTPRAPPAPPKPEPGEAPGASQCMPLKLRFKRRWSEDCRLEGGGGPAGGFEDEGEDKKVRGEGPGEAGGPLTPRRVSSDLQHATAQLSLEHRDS
To be noted: protein: recombinant; tags: N-terminal GST; dsDNA, one strand shown. A digest of the protocol: as §1

For the next assay, the target named is T7, ETV3L (Homo sapiens, UniProt Q6ZN32 1-361).
T7 sequence: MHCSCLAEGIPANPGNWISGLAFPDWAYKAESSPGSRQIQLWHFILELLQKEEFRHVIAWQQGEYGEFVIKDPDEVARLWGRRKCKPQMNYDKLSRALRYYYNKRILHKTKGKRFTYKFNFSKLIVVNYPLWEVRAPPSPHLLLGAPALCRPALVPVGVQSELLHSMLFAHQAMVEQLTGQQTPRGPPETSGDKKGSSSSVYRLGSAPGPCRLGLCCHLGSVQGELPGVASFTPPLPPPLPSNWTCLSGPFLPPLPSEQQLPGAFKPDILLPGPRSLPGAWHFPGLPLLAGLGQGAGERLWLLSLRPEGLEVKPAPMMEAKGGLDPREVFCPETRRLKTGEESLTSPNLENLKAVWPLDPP
Particulars: protein: recombinant; tags: N-terminal GST; dsDNA, one strand shown. A digest of the protocol:
as §1

Another assay addresses T8, ETS2 (Homo sapiens, UniProt P15036 1-469).
T8 sequence: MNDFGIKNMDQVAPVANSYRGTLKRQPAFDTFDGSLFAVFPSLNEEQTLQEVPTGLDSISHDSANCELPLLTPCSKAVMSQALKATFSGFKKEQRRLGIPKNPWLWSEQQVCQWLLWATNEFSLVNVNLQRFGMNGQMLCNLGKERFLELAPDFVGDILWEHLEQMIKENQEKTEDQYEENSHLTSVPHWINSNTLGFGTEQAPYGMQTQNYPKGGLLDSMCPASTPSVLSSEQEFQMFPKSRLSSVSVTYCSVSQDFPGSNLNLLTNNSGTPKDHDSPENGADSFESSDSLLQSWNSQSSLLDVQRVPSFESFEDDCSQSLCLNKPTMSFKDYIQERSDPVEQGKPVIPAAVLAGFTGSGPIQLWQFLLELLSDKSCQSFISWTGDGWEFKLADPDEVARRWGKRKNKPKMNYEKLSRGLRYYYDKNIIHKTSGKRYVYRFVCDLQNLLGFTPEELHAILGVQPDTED
To be noted: protein: recombinant; tags: N-terminal GST; dsDNA, one strand shown. A digest of the protocol:
as §1

In a further assay the target is T9, SPDEF (Homo sapiens, UniProt O95238 1-335).
T9 sequence: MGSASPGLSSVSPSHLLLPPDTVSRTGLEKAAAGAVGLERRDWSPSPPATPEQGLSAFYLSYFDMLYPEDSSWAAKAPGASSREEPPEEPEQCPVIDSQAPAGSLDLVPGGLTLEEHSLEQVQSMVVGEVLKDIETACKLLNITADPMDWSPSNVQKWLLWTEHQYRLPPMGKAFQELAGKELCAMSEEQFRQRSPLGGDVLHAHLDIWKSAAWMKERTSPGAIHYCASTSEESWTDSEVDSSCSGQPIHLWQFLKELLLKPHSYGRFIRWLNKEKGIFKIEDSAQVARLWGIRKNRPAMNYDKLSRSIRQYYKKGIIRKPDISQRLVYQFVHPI
To be noted: protein: recombinant; tags: N-terminal GST; dsDNA, one strand shown. A digest of the protocol:
as §1

For another assay, the target named is T10, ETV7 (Homo sapiens, UniProt Q9Y603 1-341).
T10 sequence: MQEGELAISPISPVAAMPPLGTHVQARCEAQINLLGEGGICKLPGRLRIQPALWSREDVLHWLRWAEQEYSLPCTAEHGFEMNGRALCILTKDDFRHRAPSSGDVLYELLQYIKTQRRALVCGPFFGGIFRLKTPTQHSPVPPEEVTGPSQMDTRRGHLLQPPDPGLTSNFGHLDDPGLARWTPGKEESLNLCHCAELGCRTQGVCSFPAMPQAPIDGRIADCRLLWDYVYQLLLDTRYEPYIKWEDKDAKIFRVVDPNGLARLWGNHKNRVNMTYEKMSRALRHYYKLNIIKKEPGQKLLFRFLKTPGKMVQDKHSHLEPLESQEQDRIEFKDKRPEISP
To be noted: protein: recombinant; tags: N-terminal GST; dsDNA, one strand shown. A digest of the protocol: as §1

Another assay addresses T11, ELF5 (Homo sapiens, UniProt Q9UKW6-2 1-255).
T11 sequence: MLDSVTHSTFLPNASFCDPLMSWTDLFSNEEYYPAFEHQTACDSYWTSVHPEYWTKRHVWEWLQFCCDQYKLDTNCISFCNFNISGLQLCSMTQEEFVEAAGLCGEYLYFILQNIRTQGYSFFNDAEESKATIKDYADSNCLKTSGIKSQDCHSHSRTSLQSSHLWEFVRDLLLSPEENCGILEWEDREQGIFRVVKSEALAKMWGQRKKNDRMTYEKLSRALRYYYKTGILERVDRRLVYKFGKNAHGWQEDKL
Particulars: protein: recombinant; tags: N-terminal GST; dsDNA, one strand shown. A digest of the protocol: as §1

The next assay concerns the target T12, ETV3 (Homo sapiens, UniProt P41162-2 1-143).
T12 sequence: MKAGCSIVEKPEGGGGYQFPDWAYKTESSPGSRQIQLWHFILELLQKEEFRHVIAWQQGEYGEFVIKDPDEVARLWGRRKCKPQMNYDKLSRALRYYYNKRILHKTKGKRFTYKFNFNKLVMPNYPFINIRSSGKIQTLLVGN
Particulars: protein: recombinant; tags: N-terminal GST; dsDNA, one strand shown. A digest of the protocol: as §1

The target of the next assay is ETV6 (Homo sapiens, UniProt P41212 1-452). Particulars: protein: recombinant; tags: N-terminal GST; dsDNA, one strand shown. A digest of the protocol:
as §1

Sequence of ETV6 (P41212 whole entry): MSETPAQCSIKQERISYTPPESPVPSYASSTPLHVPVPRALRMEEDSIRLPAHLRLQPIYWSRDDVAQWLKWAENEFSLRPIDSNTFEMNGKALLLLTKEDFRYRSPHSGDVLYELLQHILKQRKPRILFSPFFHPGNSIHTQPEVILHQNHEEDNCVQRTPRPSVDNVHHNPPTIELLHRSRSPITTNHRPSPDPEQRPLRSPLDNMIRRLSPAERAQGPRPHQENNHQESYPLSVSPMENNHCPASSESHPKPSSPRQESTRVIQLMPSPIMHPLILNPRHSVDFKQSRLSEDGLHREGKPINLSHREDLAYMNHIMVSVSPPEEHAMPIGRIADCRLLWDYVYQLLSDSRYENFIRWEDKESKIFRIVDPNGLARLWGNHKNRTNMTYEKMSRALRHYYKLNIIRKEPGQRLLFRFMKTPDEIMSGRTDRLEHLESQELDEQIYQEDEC
Sequence of HSF1 (Q00613 whole entry): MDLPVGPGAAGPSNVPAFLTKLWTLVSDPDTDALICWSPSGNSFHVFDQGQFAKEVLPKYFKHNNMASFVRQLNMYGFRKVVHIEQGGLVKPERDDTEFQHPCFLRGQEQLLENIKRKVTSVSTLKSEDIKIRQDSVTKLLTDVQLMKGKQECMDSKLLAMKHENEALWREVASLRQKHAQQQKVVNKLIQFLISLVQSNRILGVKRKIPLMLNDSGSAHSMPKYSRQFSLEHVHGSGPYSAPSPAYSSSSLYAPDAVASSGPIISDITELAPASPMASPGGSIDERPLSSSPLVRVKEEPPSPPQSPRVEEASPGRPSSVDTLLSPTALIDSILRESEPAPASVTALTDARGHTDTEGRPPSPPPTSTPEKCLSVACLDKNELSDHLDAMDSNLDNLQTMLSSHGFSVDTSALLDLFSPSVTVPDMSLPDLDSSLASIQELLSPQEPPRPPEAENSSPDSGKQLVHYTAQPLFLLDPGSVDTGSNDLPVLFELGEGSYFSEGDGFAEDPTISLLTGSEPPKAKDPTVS
Sequence of CRX (O43186 whole entry): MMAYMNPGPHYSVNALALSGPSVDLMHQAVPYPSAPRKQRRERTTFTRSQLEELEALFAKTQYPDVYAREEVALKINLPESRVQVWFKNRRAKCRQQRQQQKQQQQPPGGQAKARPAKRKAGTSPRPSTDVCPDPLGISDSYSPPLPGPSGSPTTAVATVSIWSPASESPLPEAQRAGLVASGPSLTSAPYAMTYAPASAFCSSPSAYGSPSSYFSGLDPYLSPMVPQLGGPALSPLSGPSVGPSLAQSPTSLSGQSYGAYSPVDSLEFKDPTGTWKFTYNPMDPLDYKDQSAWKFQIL
Sequence of ETV1 (P50549 whole entry): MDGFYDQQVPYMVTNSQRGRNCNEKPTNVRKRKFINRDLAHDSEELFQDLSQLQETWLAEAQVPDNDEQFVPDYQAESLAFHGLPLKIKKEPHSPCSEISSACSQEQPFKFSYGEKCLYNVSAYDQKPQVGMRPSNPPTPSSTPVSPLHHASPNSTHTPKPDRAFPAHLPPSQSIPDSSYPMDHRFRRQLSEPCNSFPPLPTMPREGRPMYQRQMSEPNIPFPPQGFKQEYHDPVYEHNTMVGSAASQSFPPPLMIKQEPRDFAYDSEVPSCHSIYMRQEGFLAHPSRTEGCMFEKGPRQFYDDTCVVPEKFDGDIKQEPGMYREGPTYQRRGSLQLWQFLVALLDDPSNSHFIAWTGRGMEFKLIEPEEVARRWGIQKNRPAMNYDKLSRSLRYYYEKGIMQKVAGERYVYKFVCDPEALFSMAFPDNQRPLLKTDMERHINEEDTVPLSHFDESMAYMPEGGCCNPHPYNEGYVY
Sequence of ELF4 (Q99607 whole entry): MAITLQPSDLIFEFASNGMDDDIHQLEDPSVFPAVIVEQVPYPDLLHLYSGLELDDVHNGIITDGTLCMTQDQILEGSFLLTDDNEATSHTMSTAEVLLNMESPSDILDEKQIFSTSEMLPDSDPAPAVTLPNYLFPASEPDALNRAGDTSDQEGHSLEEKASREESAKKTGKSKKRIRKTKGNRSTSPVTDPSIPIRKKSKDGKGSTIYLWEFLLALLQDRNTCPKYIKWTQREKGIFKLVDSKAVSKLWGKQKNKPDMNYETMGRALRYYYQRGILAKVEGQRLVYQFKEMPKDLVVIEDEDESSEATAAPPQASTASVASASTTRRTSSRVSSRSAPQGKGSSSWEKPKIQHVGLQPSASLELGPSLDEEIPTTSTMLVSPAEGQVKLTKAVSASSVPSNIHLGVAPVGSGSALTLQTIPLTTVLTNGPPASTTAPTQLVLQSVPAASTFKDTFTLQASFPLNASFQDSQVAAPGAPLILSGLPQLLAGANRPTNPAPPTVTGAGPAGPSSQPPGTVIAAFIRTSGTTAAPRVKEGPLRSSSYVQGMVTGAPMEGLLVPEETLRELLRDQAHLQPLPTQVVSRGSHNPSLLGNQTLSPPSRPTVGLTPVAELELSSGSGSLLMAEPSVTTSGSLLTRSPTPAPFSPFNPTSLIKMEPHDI
Sequence of ETV5 (P41161 whole entry): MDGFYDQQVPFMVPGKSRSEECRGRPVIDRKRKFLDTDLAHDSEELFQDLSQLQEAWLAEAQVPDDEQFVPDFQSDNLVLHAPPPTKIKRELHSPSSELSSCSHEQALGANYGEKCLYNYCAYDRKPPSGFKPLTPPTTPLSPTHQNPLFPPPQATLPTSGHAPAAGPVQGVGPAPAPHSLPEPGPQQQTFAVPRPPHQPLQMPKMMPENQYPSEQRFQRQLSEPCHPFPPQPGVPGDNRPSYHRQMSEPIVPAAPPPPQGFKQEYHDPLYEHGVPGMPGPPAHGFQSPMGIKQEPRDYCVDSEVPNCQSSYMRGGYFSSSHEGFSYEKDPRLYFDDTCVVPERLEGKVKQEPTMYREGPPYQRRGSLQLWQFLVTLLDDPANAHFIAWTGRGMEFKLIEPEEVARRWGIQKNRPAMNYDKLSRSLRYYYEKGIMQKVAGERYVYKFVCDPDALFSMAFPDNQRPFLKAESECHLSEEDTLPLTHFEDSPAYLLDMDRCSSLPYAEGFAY

In the case of CTTTGT, the binding signal with FEV was 1.28 fold enrichment (6-mer frequency, TF over GST control); with ETV5, 1.3 fold enrichment (6-mer frequency, TF over GST control); in the assay with HSF1, 1.22 fold enrichment (6-mer frequency, TF over GST control); with SPIC, 1.21 fold enrichment (6-mer frequency, TF over GST control); with ELF4, 1.29 fold enrichment (6-mer frequency, TF over GST control); with ELK4, 1.43 fold enrichment (6-mer frequency, TF over GST control). The binding signal is 1.03 fold enrichment (6-mer frequency, TF over GST control) in the assay with ETV2; 1.23 fold enrichment (6-mer frequency, TF over GST control) with ELF3; 1.38 fold enrichment (6-mer frequency, TF over GST control) in the assay with CRX; 1.25 fold enrichment (6-mer frequency, TF over GST control) with ETV1; 1.3 fold enrichment (6-mer frequency, TF over GST control) in the assay with ERF; 1.41 fold enrichment (6-mer frequency, TF over GST control) with ETV3L. Also, the binding signal in the assay with ETS2 is 1.24 fold enrichment (6-mer frequency, TF over GST control); with SPDEF it was 1.21 fold enrichment (6-mer frequency, TF over GST control); with ETV7 it was 1.36 fold enrichment (6-mer frequency, TF over GST control); in the assay with ELF5, 1.24 fold enrichment (6-mer frequency, TF over GST control); with ETV3, 1.32 fold enrichment (6-mer frequency, TF over GST control); with ETV6, 1.31 fold enrichment (6-mer frequency, TF over GST control).

Source of the values: publication PMC7862700, “An all-to-all approach to the identification of sequence-specific readers for epigenetic DNA modifications on cytosine”.
